Reference: PubChem BioAssay (NCI)
Compounds without any hit were thinned out: in the full panel of roughly 79,000, 15% have a hit. Active and inactive are the calls of the source. Rule as the data show it: active = growth inhibition above about 70%; inactive = the rest.

Assay: NCI Yeast Anticancer Drug Screen. Data for the rad50EPP+ strain (AID 151);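 also: 0% = growth of vehicle-treated control cultures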
Details: S. cerevisiae rad50 mutant strain, hits give high values
Method: Growth inhibition of yeast strains with defined genetic alterations is measured as a screen for potential anti-cancer activity. Selected strains with alterations in DNA damage repair or cell cycle control were exposed to compounds and growth inhibition was measured relative to vehicle treated controls. The strain used in this assay is rad50EPP+

Measured: growth inhibition

Oc1ccc(Cc2nccc3cc(O)c(O)cc23)cc1O
inactive: at 1.2 µM 16% | at 3.7 µM 31% | at 11.0 µM 22% | at 33.0 µM 24% | at 100.0 µM 33%

O=C(c1c(F)c(F)c(F)c(F)c1F)c1c(F)c(F)c(F)c(F)c1F
inactive: at 1.2 µM 30% | at 3.7 µM 60%
active: at 11.0 µM 94% | at 33.0 µM 96% | at 100.0 µM 92%

COc1ccc(/C=C2\S/C(=N/Nc3nc(-c4ccccc4)cs3)NC2=O)cc1OC
active: at 11.0 µM 93% | at 33.0 µM 97% | at 100.0 µM 97%
inactive: at 1.2 µM 29% | at 3.7 µM 63%

O=C(Nn1c(-c2ccccc2)nc2ccccc2c1=O)c1ccc(Cl)cc1
inactive: at 1.2 µM -1% | at 3.7 µM -11% | at 11.0 µM -2% | at 33.0 µM 16% | at 100.0 µM 27%

Cc1cccc[c]1[Sn]([Cl])([S]/C(C#N)=N/N=C/c1ccc(N(C)C)cc1)[c]1ccccc1C
inactive: at 1.2 µM 0% | at 3.7 µM -1% | at 11.0 µM 0% | at 33.0 µM 12% | at 100.0 µM 13%

O=S(=O)(Oc1c(Cl)cc(Cl)cc1Cl)c1ccccc1
inactive: at 1.2 µM 8% | at 3.7 µM 23% | at 11.0 µM 37%
active: at 33.0 µM 71% | at 100.0 µM 89%

Cc1ccc(SSc2ccc(C)cc2[N+](=O)[O-])c([N+](=O)[O-])c1
active: at 33.0 µM 90% | at 100.0 µM 87%
inactive: at 1.2 µM 7% | at 3.7 µM 16% | at 11.0 µM 48%

Cc1cc(NC(=S)SCc2ccc(Cl)cc2)ccc1Cl
inactive: at 1.2 µM 3% | at 3.7 µM 29%
active: at 11.0 µM 92% | at 33.0 µM 99% | at 100.0 µM 99%
